Screening data deposited in PubChem BioAssay by National Center for Advancing Translational Sciences (NCATS).
Only some compounds are listed: those with a hit (about 2.3% of all), similar ones and a draw of the others.
uPA surface inh = blocks generation of uPA at the cell surface. cell surface uPA generation assay, qHTS. Potency, µM (series often up to 38.3 µM), usual class: inhibitors. 330,000 compounds, 0.31% hits. AID 540303; active = well fitted inhibition curve with a large enough effect; inconclusive = small, poorly fitted or top-dose-only effect; inactive = no such curve, though single readings can be large or run the other way; tested in mouse RAW 264.7 cells; also: nearly all actives have a fitted effect of over 55% in size
TDP-43 yeast inh = TDP-43 toxicity inhibition in yeast; TDP-43 expressing yeast growth rescue, BacTiter-Glo, 24 h; Potency, µM (series often up to 46.1 µM), actives largely listed as activators; 410,000 compounds, 1.8% hits; AID 652104; also: nearly all actives have a fitted effect of over 50% in size
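Yeast cells expressing TDP-43 under galactose induction are exposed to compounds for 24 hr at 30 deg C. BacTiter-Glo luminescence measures growth, so protective compounds score as activators.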
aSyn rescue = alpha-synuclein toxicity inhibition in yeast. Yeast expressing alpha-synuclein, growth rescue, BacTiter-Glo, 24 h. Potency, µM (highest dose often 46.1 µM), most hits filed as activators. 370,000 compounds, 0.14% hits; also: nearly all actives have a fitted effect of over 65% in size
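Rescue of yeast growth: cells expressing toxic alpha-synuclein, induced in galactose at OD600 0.02, incubated with compound 24 h at 30 C. ATP luminescence quantified growth; inhibitors of toxicity appear as activators.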
FUS suppressor = suppressors of FUS proteinopathy in yeast; S. cerevisiae FUS-expressing, growth rescue, OD600, 24 h; Potency, µM (doses to about 76.6 µM), actives largely listed as activators; 390,000 compounds, 0.24% hits; AID 1347120; also: nearly all actives have a fitted effect of over 55% in size
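Galactose (2%) drives FUS expression in yeast precultured in raffinose; seeding density OD 0.005. Test compounds incubated 24hr at 30C and 99% humidity before absorbance at 600 nm was measured.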
Abeta yeast res = restores growth of yeast expressing A-beta42 peptide; yeast expressing A-beta42, growth rescue, OD600, 48 h; response scale: 0% DMSO, 100% iron-clioquinol control; Potency, µM (highest dose often 46.1 µM), most hits filed as activators; 410,000 compounds, 0.063% hits; also: nearly all actives have a fitted effect of over 55% in size
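Growth rescue measured by 600 nm absorbance after 48 h yeast culture at 30 C with compound. Values normalized between DMSO and an equimolar ferric chloride plus clioquinol control.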
Chronic BCR inh = chronic active BCR signaling inhibition | 340,000 compounds, 0.05% hits | AID 493014 | Potency, µM (highest dose often 46.1 µM), actives largely listed as inhibitors | ABC-DLBCL IkBa-CBG/CBR reporter, luminescence ratio, 4 h; active = well fitted inhibition curve with a large enough effect in the signal ratio, with a control signal flat, not every such curve was filed as active; inconclusive = small, poorly fitted or top-dose-only effect, or effect the other way, or a change in a side signal; the % refers to the signal ratio
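Cell line TMD8 (human ABC DLBCL), stably expressing tet-inducible CBG68-IkBa fusion and CBR; IMDM/0.5% FBS; cpd up to 46 uM; dox induction, 4 h, 37C/5% CO2; dual luminescence; green/red ratio; MG132 control.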
Hits are given with their value; i = inactive; ? = inconclusive; nt = not tested or not shown; [ ] = another dose, or the depositor's remark. Unless noted, calls follow the shape of the dose curve; as a rule, active = well fitted curve in the direction sought with a large enough effect; inconclusive = small, poorly fitted or top-dose-only effect, or another doubt; inactive = no such curve, though single readings can be large; an effect the other way counts as inactive or inconclusive.

SMILES	uPA surface inh	TDP-43 yeast inh	aSyn rescue	FUS suppressor	Abeta yeast res	Chronic BCR inh
CCCCCCCNC(=O)C1(CC2CC(c3cccc(Br)c3)=NO2)CCN(C(=O)C2(C)CC2)CC1 (stereo unspecified)	i	i	i	?	i	i
Cc1c(NC(=S)NC(=O)C(C)(C)C)cccc1[N+](=O)[O-]	i	14.1µM	i	i	i	i
Cc1ccc(C2CC(c3cccs3)=NN2C(=O)CCl)cc1 (stereo unspecified)	i	12.6µM	i	i	i	?
O=C(c1ccccc1F)N1CCN(c2cnn(-c3cccc(Cl)c3)c(=O)c2Cl)CC1	i	20µM	i	i	i	i
Cc1ccc(-c2nc3cnccn3c2Nc2ccccc2)o1	i	35µM	20µM	i	i	i
CCOc1cc(N2CCOCC2)c(OCC)cc1NC(=O)COC(=O)CCOc1ccc(C(C)(C)C)cc1	i	22µM	i	i	i	i
CC(C)(C)C(=O)NNC(=O)COc1ccc2ccccc2c1Br	i	?	i	i	i	i
CC1CCN(C(=O)CSc2nc(-c3ccc(C(C)C)cc3)no2)CC1	nt	18µM	nt	i	i	nt
COc1cc2c(NC3CCN(C)CC3)nc(N3CCN(C)CC3)nc2cc1OCCOCCN(C)C	nt	nt	i	nt	nt	nt
Cn1nc(-c2ccccc2)c(C(=O)Nc2ccc(C(F)(F)F)cc2)c1Cl	i	i	i	i	i	i
Cc1cccc(OCC(=O)NCC(=O)n2nc(C)cc2C)c1	i	i	i	i	i	i
CCCCn1c2nc3ccccc3nc2c2c(=O)n(-c3ccccc3)cnc21	i	i	i	i	i	i
Cc1ccc(C)c(N2CCN(C(=O)c3ccccc3Br)CC2)c1	i	i	i	i	i	i
Oc1ccccc1N=Nc1ccccc1O	?	?	13µM	i	?	?
Cc1ccc(OCc2nc(C#N)c(NCc3ccc4c(c3)OCO4)o2)cc1	i	11.2µM	i	i	i	?
CC1(C(=O)O)Sc2[nH]c(=O)sc2C2c3ccccc3OC(=O)C21 (stereo unspecified)	i	i	i	i	i	?
CC(=O)Nc1ccccc1OCC(=O)c1cc(C)n(Cc2cccs2)c1C	i	22.4µM	i	i	i	?
O=C(CSc1ccccn1)N/N=C/c1cc([N+](=O)[O-])ccc1O	3.55µM	?	?	i	i	i
COC1CCN(C(=O)c2cc(COc3cc(C)ccc3C)on2)CC1	nt	i	i	i	i	nt
CN(C)Cc1c(O)ccc2ccccc12	i	i	i	i	i	i
Cc1scc(-c2n[nH]c(=S)n2C(C)c2ccccc2)c1C (stereo unspecified)	i	35µM	i	nt	i	i
Cc1ccc(C)c(N(C)C(=O)c2cn(C)c(=O)c3ccccc23)c1	nt	i	nt	i	i	nt
O=C(c1cc(-c2ccco2)nc2ccccc12)N1CCCC(C(F)(F)F)C1 (stereo unspecified)	i	35.5µM	i	i	i	i
Cc1oc(-c2ccccc2)nc1C(=O)N1CCN(c2ccc(F)cc2)CC1	i	11µM	i	i	i	i
CCOC(=O)[C@]12CCC=C1N(Cc1ccc(Cl)cc1Cl)C(=O)[C@H](CC(=O)N1CCCC1)C2	nt	?	i	?	?	nt
SMILES	uPA surface inh	TDP-43 yeast inh	aSyn rescue	FUS suppressor	Abeta yeast res	Chronic BCR inh
CCCCC(=O)NC(=S)NNC(=O)c1ccc(OC)cc1	i	?	6.31µM	i	?	i
Cc1cc(C(=O)N2CCC(Cc3ccccc3)CC2)ccc1[N+](=O)[O-]	i	?	i	11µM	i	i
S=C(NCCSCc1ccc(Cl)cc1)Nc1ccccc1	i	25µM	i	nt	i	i
Cc1csc(NC(=O)c2cc3c(s2)CCCCC3)n1	i	i	i	i	i	?
Cn1cccc1-c1cc(C(=O)N2CCc3c([nH]c4ccccc34)C2c2ccccn2)[nH]n1 (stereo unspecified)	i	i	i	18µM	?	i
Cc1ccc(NC2=C(Cl)C(=O)OC2OC(C)C)cc1 (stereo unspecified)	i	?	i	i	i	i
Cc1noc(C)c1-c1ccc(C(=O)NCc2cccs2)c2occc12	nt	16µM	i	i	i	nt
O=C(Nc1ccc(F)cc1)OCc1cn(Cc2ccc(F)cc2)nn1	nt	nt	nt	i	nt	nt
O=C(Cn1cc(C(F)(F)F)cc(Cl)c1=O)NCc1ccc(Cl)cc1Cl	i	i	i	i	i	i
COC(=O)c1ccc(NC(=S)NCCc2cccc(C)c2)cc1	i	8.9µM	i	i	i	?
COc1ccc(CNC(=S)N/N=C(/C)c2ccccc2)cc1	i	17.8µM	i	i	?	i
COc1ccc(-n2sc3c(c2=S)-c2cc(OC)ccc2NC3(C)C)cc1	i	i	i	i	i	i
CCn1cc(S(=O)(=O)c2ccc(C)cc2)c(=O)c2cc(OC)ccc21	i	i	i	i	i	i
